RmlCD inh 1536: M. tuberculosis RmlC/RmlD inhibition | P9WH09+P9WH11 | RmlC+RmlD coupled enzyme assay, percent inhibition; primary screen in compound mixtures | inhibition, % at 3.6 µM | actives 0.03% (n = 160,000) | AID 1533; in the data active = inhibition mostly above about 34%, no sharp cut-off
RecA intein inh: blocks M. tuberculosis RecA intein splicing; P9WHJ3; cell-free RecA intein splicing, fluorescence; inhibition, % (test concentration not listed); actives 0.75% (n = 290,000); AID 2221; in the data active = inhibition above about 30%;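 note: 0% = vehicle wells and 100% = reference inhibitor control wells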
Target sequence (P9WHJ3 whole entry, looked up): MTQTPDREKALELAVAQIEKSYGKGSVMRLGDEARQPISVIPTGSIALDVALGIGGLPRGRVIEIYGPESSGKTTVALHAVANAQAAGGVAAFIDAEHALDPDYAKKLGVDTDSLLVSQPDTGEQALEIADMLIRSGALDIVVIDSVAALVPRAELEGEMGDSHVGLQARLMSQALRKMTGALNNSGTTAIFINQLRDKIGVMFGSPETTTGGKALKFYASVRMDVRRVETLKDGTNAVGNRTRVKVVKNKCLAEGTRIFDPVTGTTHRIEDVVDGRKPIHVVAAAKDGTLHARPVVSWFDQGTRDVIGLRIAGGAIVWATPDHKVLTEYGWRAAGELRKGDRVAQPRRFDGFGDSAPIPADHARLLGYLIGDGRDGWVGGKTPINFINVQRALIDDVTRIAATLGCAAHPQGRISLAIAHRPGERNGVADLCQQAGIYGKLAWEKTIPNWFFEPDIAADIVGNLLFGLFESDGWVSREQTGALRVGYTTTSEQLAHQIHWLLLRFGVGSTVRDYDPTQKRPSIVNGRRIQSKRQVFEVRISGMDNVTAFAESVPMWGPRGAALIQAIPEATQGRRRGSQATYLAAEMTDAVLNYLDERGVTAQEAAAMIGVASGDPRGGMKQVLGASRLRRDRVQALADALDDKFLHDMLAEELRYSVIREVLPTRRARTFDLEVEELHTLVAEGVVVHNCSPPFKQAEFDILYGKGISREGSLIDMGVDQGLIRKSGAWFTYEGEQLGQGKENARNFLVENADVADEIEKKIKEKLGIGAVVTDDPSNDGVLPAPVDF
GFP chromophore: counter-screen GFP chromophore formation inhibition; shares compounds with RecA intein inh; cell-free GFP chromophore formation, fluorescence; EC50, µM; actives 83% (n = 2,100); call rule not given here
* marks the source's active call; other numbers are inactive results; / = no result shown. Hits are enriched below; roughly 0.77% of the tested compounds scored in any of these assays.

SMILES	RmlCD inh 1536	RecA intein inh	GFP chromophore
Cc1ccccc1Nc1cc(C(=O)NCc2ccco2)c2ccccc2n1	0	-3	/
Cc1cccc(CS(=O)(=O)c2nnc([C@H](Cc3ccccc3)NC(=O)OC(C)(C)C)o2)c1	/	36*	11*
COc1ccc(C(=O)N/C(N)=N/c2nc3ccccc3o2)cc1	6	2	/
CS(=O)(=O)c1ccc(C(=O)OCc2nnc(-c3ccc(Cl)cc3)o2)cc1[N+](=O)[O-]	/	67*	6.8*
N#C/C(=C\c1ccc(O)cc1)c1nc2ccccc2o1	-10	27	/
COc1ccc(C(=O)Nc2ccc(O)c3ccccc23)cc1OC	/	98*	15*
O=C(CN1CCc2cc3c(cc2C1)OCCCO3)Nc1ccc(F)cc1	/	0	/
Cc1[nH]nc2c1C(c1cccs1)C(C#N)=C(N)O2 (stereo not given)	/	54*	34*
Cc1c(-c2ccccc2)oc2c(C(=O)N3CCN(c4ccccc4F)CC3)cccc2c1=O	/	2	/
O=C1C(Cl)=C(N2CCCCCC2)C(=O)N1c1ccccc1	/	36*	28*
CCC(=O)N1N=C(c2c(O)n(C)c(=O)n(C)c2=O)CC1c1ccccc1 (stereo not given)	5	12	/
C/C(CC(=O)Nc1ccccn1)=N\NC(=O)c1ccccc1	/	11	/
COc1ccccc1C(=O)NCCSCc1ccccc1Cl	/	4	/
C=CCOC(=O)CN1C(=O)c2ccccc2C1=O	2	1	/
CN(C)CC/C=C1\c2ccccc2Sc2ccc(Cl)cc21	/	4	/
CN(Cc1c(C(=O)N/N=C/c2cccc(Cl)c2)nnn1-c1nonc1N)c1ccccc1	/	9	/
CCOc1ccc(C(c2c(C)n(C)n(-c3ccccc3)c2=O)c2c(C)n(C)n(-c3ccccc3)c2=O)c(O)c1	/	-2	/
COc1ccc(-c2csc(C)n2)cc1	/	0	/
Cn1c(O)c(C2=NN(C(=O)CCl)C(c3ccccc3)C2)c(=O)n(C)c1=O (stereo not given)	-3	45*	5.8*
CCOc1cc(C(c2c(C)[nH][nH]c2=O)c2c(C)[nH][nH]c2=O)cc(Cl)c1O	/	95*	>38
COc1ccc(NC(=O)/C(Cl)=C(/Cl)S(=O)(=O)Cc2ccc(C)cc2)cn1	/	89*	6.7*
COc1ccc(CNC(=O)c2c(O)c3cccc4c3n(c2=O)CCC4)cc1OC	/	1	/
O=C(O)c1cc(-c2ccc(/C=C3/SC(=S)N(Cc4ccccc4)C3=O)o2)ccc1Cl	3	/	/
COC(=O)Cc1c(C(=O)OC)nnn1-c1ccc(OC)cc1	22	-2	/
COc1ccccc1S(=O)(=O)Cc1ccc(C(=O)NCC2CCCO2)o1 (stereo not given)	-3	-2	/
SMILES	RmlCD inh 1536	RecA intein inh	GFP chromophore
CCOC(=O)c1nnn(-c2nonc2-n2cccc2)c1CCl	/	70*	12*
O=C1C(Cl)=C(N2CCCCCC2)C(=O)N1c1ccc(Br)cc1	/	17	/
Cc1[nH]nc2c1C(Cc1ccccc1)C(C#N)=C(N)O2 (stereo not given)	/	27	/
CCn1c(COc2ccccc2C(N)=O)nc2ccccc21	/	-2	/
CCCCn1c(N)c(N(CCC(C)C)C(=O)C2CCCO2)c(=O)[nH]c1=O (stereo not given)	/	-2	/
OC(CC#CCN1CCCCC1)(c1ccccc1)c1ccccc1	/	-1	/
Cc1[nH]n(-c2ccccc2)c(=O)c1N=Nc1ccc(Cl)cc1	/	2	/
O=C(Cc1ccccc1)N/N=C/c1ccccc1Cl	/	-1	/
CCN(CC)CCOc1ccc(/C(=C(\Cl)c2ccccc2)c2ccccc2)cc1	/	36*	18*
CCc1ccc(OCC(=O)N/N=C2\CC(=O)c3ccccc32)cc1	7	53*	8.8*
O=C(Cc1cc(=O)[nH][nH]1)N/N=C/c1c(Cl)cccc1Cl	-3	70*	12*
CC1(C)CC(=O)C(Br)=C(O)C1	-12	/	/
CCCS(=O)(=O)c1nc(S(=O)(=O)c2ccc(C)cc2)c(NCCCn2ccnc2)s1	/	-2	/
Brc1ccc(Nc2ncnc3[nH]ncc23)cc1	-2	2	/
O=C(CN1CCN(C(=O)c2cccs2)CC1)Nc1ccc(Br)cc1	9	-1	/
CCOC(=O)C1CCCN(C(=O)C2CCN(C(=O)Nc3ccccc3)CC2)C1 (stereo not given)	/	-8	/
Cc1nc(N2CCN(C(=O)c3ccco3)CC2)c2c3c(sc2n1)CCCC3	/	7	/
COC(=O)c1cnc[nH]1	/	1	/
CCN(c1ccccc1)c1cc2ccccc2c(=O)[nH]1	/	65*	31*
O=C(O)c1ccc2c3c(ncnc13)-c1ccccc1C2=O	-2	44*	4.4*
COc1ccc(OC)c(NC(=O)COc2coc(CN3CCc4ccccc43)cc2=O)c1	/	1	/
CC(C)(C)NC(=O)C(c1ccc(O)cc1)N(Cc1ccco1)C(=O)CCC(=O)Nc1ccccn1 (stereo not given)	/	0	/
COc1ccc(S(=O)(=O)/N=C2\C=C(Nc3ccc(O)cc3)C(=O)c3ccccc32)cc1	/	93*	0.34*
CCn1c2ccccc2c(=O)c2ccccc21	10	-273	/
O=C(Nc1ccccc1)Nc1cccc2ccccc12	-2	/	/
SMILES	RmlCD inh 1536	RecA intein inh	GFP chromophore
CCN(CC)S(=O)(=O)c1ccc(N2CCN(S(=O)(=O)c3ccccc3)CC2)nc1	/	0	/
N#C/C(=C\c1cc(Cl)c(OCc2ccc(Cl)cc2)c(Cl)c1)C(N)=O	8	44*	>38
O=C(CCC(=O)NCCCc1ccccc1)NCCCc1ccccc1	5	0	/
O=C(c1c[nH]c(C(=O)C(Cl)(Cl)Cl)c1)c1c(F)cccc1F	/	14	/
CC(C)OC(=O)Cn1nnc2c(cnn2-c2ccccc2)c1=O	-9	0	/
CCOc1ccc(C(=O)Oc2cc(C)[nH]c(=O)c2[N+](=O)[O-])cc1OCC	/	-4	/
Cc1cc[n+](C2=C([O-])c3ccccc3C(=O)/C2=N\S(=O)(=O)c2cccs2)cc1C	-14	32*	6.7*
CCOC(=O)C1=C(C)NC(SCc2cc(=O)[nH][nH]2)=C(C#N)C1c1cccs1 (stereo not given)	/	70*	20*
COC(=O)[C@H](CCSC)NC(=O)Nc1ccc(C)cc1	/	1	/
CCOC(=O)C1=C(C)OC(N)=C(C#N)C1c1ccc(O)c(OC)c1 (stereo not given)	/	1	/
Cc1ccc2c(c1)N(Cc1cccc(Cl)c1)C(=O)c1cccnc1O2	/	13	/
O=c1cc(-c2ccc(F)cc2)[nH][nH]1	-9	98*	2.3*
N#CC1=C(N)Oc2n[nH]c(-c3cccs3)c2C1C1CCCCC1 (stereo not given)	-13	19	/
O=C(NCc1cccnc1)/C(=C/c1ccc(-c2cccc(C(F)(F)F)c2)o1)NC(=O)c1ccccc1	-5	2	/
CN1CCN2c3ccc(N)cc3CC3(C(=O)NC(=O)NC3=O)C2C1 (stereo not given)	-1	55*	>38
Cc1ccc(N2C(=O)NC(=O)/C(=C/c3ccc(OC(=O)c4cccs4)cc3)C2=O)cc1	/	34*	0.82*
OCCC1CN(Cc2cc3ccccc3o2)CCN1Cc1ccc(F)cc1 (stereo not given)	/	0	/
COC(=O)c1c(NC(=O)c2ccccc2F)sc(C(=O)N2CCOCC2)c1C	/	1	/
CCOC(=O)c1c(NC(=S)NCc2ccccc2)sc2c1CCN(C(=O)OCC)C2	21	-3	/
O=C1c2ccccc2C(=O)c2c1ccc(C(=O)N1CCCCC1)c2NCCO	/	-2	/
O=C(/C=C/c1cccc(Cl)c1)NCCN1CCOCC1	9	-1	/
COc1ccc(OC)c(NC(=O)Nc2c(O)ccc3ccccc23)c1	/	-1	/

Screening results: PubChem BioAssay, several laboratories
